PubChem BioAssay (NCI)
Compounds without any hit were thinned out: in the full panel of roughly 83,000, 20% have a hit.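 Method: cells in 96-well plates; compound added at one concentration; 48 h incubation; percent growth measured; values under 10 scored active.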 Values without a mark were called inactive. The source made the active and inactive calls.

These compounds were tested on OVCAR-4 ovarian (assay: NCI-60 one-dose screen, 48 h (100 = growth as untreated, 0 = no growth, -100 = all killed)). Settings: 10 µM unless noted.
Experimental: Growth inhibition of the OVCAR-4 human tumor cell line is measured as a screen for anti-cancer activity. Cells are grown in 96 well plates and exposed to the test compound for 48 hours. Compounds are tested at a single concentration, which is 10^-5 M for most compounds. The reported endpoint is percent growth (GI% or GIPRCNT), where numbers from 0 - 100% represent growth inhibition, and numbers from -100% - 0 represent cell death. For example, a value of 40 represents 60% growth inhibition. A value of 0 means no net growth occurred over the course of the experiment. A value of -40 indicates 40% of cells at the beginning of the experiment died by the end of the experiment. A value of -100 means all cells are dead at the end of the experiment.
NCI-60 Human Tumor Cell Lines Screen was performed using the standard one-dose NCI protocol, which is described in more detail at https://dtp.cancer.gov/discovery_development/nci-60/default.htm.
Compounds with GIPRCNT values below 10 were considered active. Activity score was based on GIPRCNT using the following formula: […]
Score is 0 for GIPRCNT values of 100 or above, 50 for GIPRCNT values of 0, and 100 for GIPRCNT values of -100.

Row | SMILES | growth
1 | COC1=C(OC)C(=O)C(SC/C=C(\C)CCCC(C)CCCC(C)CCCC(C)C)=CC1=O (stereo not given) | 27.9%
2 | O=C1C=C[C@H](O)[C@@]2(CO)O[C@@H]12 | 90%
3 | C=CCc1cc(OC)c(O)c(OC)c1 | 102%
4 | COc1ccc(C2CC(c3ccccc3)=Nc3ccccc3S2)cc1 (stereo not given) | 97.2%
5 | CS(=O)(=O)c1ccc(/C=C\C(=O)O)cc1 | 98.2%
6 | Cc1ccc([N+](=O)[O-])c(C)n1 | 99.1%
7 | O=C1C=CC(=O)C2=C1CCCC2 | 88%
8 | CC(=O)Nc1ccc(O)c(C)c1 | 100%
9 | COc1cccc(C(=O)O)c1OC | 95%
10 | O=C(OC1CCCC1)c1ccccc1Cl | 107%
11 | O=C1CSc2ccccc2N1 | 98.9%
12 | O=S(=O)(O)c1cccnc1 | 114%
13 | COC1OC(C(O)C(O)CO)C(O)C(O)C1O (stereo not given) | 109%
14 | CCOP(=O)(NC(c1ccccc1)c1ccccc1)OCC | 106%
15 | CCOC(=O)/C(C)=C\c1ccc(OC)c(OC)c1 | 101%
16 | CCc1ccccc1C(=O)N(CC)CC | 108%
17 | CCCCCC(=O)OCCC1CCCCC1 | 101%
18 | C[C@H](CCC[C@H](C)OS(=O)(=O)c1ccccc1)OS(=O)(=O)c1ccccc1 | 103%
19 | Cc1cc(C(=O)c2ccccc2)cc(C)c1O | 86.8%
20 | O=C(Nc1ccccc1)c1ccco1 | 100%

Row | SMILES | growth
21 | Cn1c(=O)c2[nH]c(CCCCC(=O)O)nc2n(C)c1=O | 124%
22 | CCC1CCC(C)NC1 (stereo not given) | 107%
23 | CN1CCCN(C(c2ccccc2)c2ccc(Br)cc2)CC1 (stereo not given) | 84.7%
24 | COc1nc(Nc2cccc(C(F)(F)F)c2)nc(OC)n1 | 105%
25 | CCOC(C=O)OCC | 114%
26 | CC(=O)Nc1ncc(S(=O)(=O)c2ccc([N+](=O)[O-])cc2)s1 | 102%
27 | NC(=O)NCCO | 110%
28 | CC(=O)C[n+]1ccc(C)cc1Sc1ccccc1C | 100%
29 | CCCOCc1cn[nH]n1 | 110%
30 | C=C(c1ccc(N(C)C)cc1)c1ccc(N(C)C)cc1 | 48.9%
31 | CC(=O)N=c1ccc2nc3c(cc(N)c4ccccc43)oc-2c1 | -89.8% (active)
32 | C=CCC(O)C=C (stereo not given) | 106%
33 | O=C(O)Cc1ccc(Cl)cc1 | 107%
34 | COc1ccc(C)cc1NC(=O)SC(C)C | 96.7% [100 µM]
35 | OCCOc1ccc(-c2cc(-c3ccccn3)nc(-c3ccccn3)c2)cc1 | 5.18% (active)
36 | O=C1C=C(c2ccccc2)C(O)(c2ccccc2)C1 (stereo not given) | 95.7%
37 | CC(O)C(F)(F)C(F)(F)C(F)(F)F (stereo not given) | 103%
38 | CSCCC(NC(=O)C(Cl)Cl)C(=O)O (stereo not given) | 115%
39 | CCCc1cccc(CCC)c1NC(=O)Nc1cc(Cl)cc(Cl)c1 | 95.3%
40 | C1=NCCc2ccccc21 | 98.7%
